Measured values as given in PMC5540273 (PLoS ONE, 2017).

Tests used:
Details in all cases: concentration: 1 μM, replicates: in singlicate; n = 1
[1] = tested on: RIPK1
[2] = tested on: RIPK2
[3] = tested on: RIPK4
[4] = tested on: RIPK5
[5] = tested on: ROCK1
[6] = tested on: ROCK2
[7] = tested on: ROS1
[8] = tested on: RPS6KA4(Kin.Dom.1-N-terminal)
[9] = tested on: RPS6KA4(Kin.Dom.2-C-terminal)
[10] = tested on: RPS6KA5(Kin.Dom.1-N-terminal)
[11] = tested on: RPS6KA5(Kin.Dom.2-C-terminal)
[12] = tested on: T1, RSK1(Kin.Dom.1-N-terminal)
T1 construct: gene RPS6KA1

[13] = tested on: T2, RSK1(Kin.Dom.2-C-terminal)
T2 construct: gene RPS6KA1

[14] = tested on: T3, RSK2(Kin.Dom.1-N-terminal)
T3 construct: gene RPS6KA3

[15] = tested on: T4, RSK2(Kin.Dom.2-C-terminal)
T4 construct: gene RPS6KA3

[16] = tested on: T5, RSK3(Kin.Dom.1-N-terminal)
T5 construct: gene RPS6KA2

[17] = tested on: T6, RSK3(Kin.Dom.2-C-terminal)
T6 construct: gene RPS6KA2

[18] = tested on: T7, RSK4(Kin.Dom.1-N-terminal)
T7 construct: gene RPS6KA6

[19] = tested on: T8, RSK4(Kin.Dom.2-C-terminal)
T8 construct: gene RPS6KA6

[20] = tested on: S6K1
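Also: KINOMEscan kinase panel screen.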

SMILES	%Inh [1]	%Inh [2]	%Inh [3]	%Inh [4]	%Inh [5]	%Inh [6]	%Inh [7]	%Inh [8]	%Inh [9]	%Inh [10]	%Inh [11]	%Inh [12]	%Inh [13]	%Inh [14]	%Inh [15]	%Inh [16]	%Inh [17]	%Inh [18]	%Inh [19]	%Inh [20]
CSc1ccc(NC2=C(c3ccccc3Cl)C(=O)NC2=O)cc1 [SB-342411]	0%	32%	6%	0%	0%	0%	0%	0%	0%	5%	1%	6%	15%	0%	0%	1%	0%	0%	0%	1%
CNc1nccc(-c2c(-c3ccc(F)cc3)ncn2CCCN2CCOCC2)n1 [SB-222516]	9%	0%	33%	0%	4%	0%	3%	27%	1%	8%	17%	5%	0%	9%	55%	3%	0%	7%	87%	2%
C[C@@H]1CCN(C(=O)CO)C[C@@H]1N(C)c1ncnc2[nH]ccc12	0%	0%	0%	12%	16%	23%	0%	88%	0%	0%	13%	0%	4%	0%	0%	0%	23%	0%	30%	1%
COc1ccc(NC(=O)c2ccc(-c3cc(-c4nnc(C)o4)ccc3C)cc2)cc1 [GW595885]	0%	0%	9%	0%	10%	13%	0%	0%	0%	12%	0%	17%	0%	0%	0%	0%	0%	0%	5%	4%
Cn1ccc2ncnc(Oc3ccc(NC(=O)Nc4cccnc4)c(Cl)c3)c21	0%	3%	0%	19%	1%	0%	0%	0%	0%	17%	13%	0%	41%	1%	0%	0%	17%	0%	3%	0%
CS(=O)(=O)CCNCc1ccc(-c2ccc3ncnc(Nc4ccc(OCc5ccccc5)c(Cl)c4)c3c2)o1.Cl [GW574783]	9%	79%	0%	0%	22%	21%	0%	32%	0%	28%	0%	0%	0%	4%	29%	17%	6%	6%	8%	0%
CNc1nccc(-c2c(-c3ccc(F)cc3)ncn2C2CCN(C)CC2)n1 [SB-222903]	3%	40%	0%	2%	56%	0%	0%	15%	0%	0%	12%	0%	32%	5%	0%	0%	0%	0%	73%	0%
c1ccc(-c2ccc3c(-c4ccnc(Nc5ccc6c(c5)OCCO6)n4)cnn3n2)cc1 [GW818941]	3%	9%	0%	0%	28%	10%	5%	33%	0%	10%	7%	0%	2%	0%	23%	0%	3%	0%	4%	3%
COC(=O)c1c(-c2ccccc2)c2cc(Cl)ccc2c(=O)n1Cc1ccc(S(C)(=O)=O)cc1	0%	0%	13%	4%	6%	0%	0%	0%	5%	8%	0%	5%	11%	5%	15%	9%	6%	0%	8%	0%
FC(F)(F)c1cc(Nc2nccc(-c3c(-c4ccc(Cl)cc4)nn4ncccc34)n2)ccc1Cl [GW829351]	0%	6%	0%	0%	50%	0%	0%	0%	0%	0%	0%	0%	28%	11%	0%	0%	0%	0%	45%	0%
CS(=O)(=O)CCNCc1nc(-c2ccc3ncnc(Nc4ccc(OCc5cccc(F)c5)c(Cl)c4)c3c2)cs1.Cl [GW583340]	2%	42%	6%	1%	5%	0%	0%	10%	0%	0%	9%	22%	10%	0%	0%	0%	11%	0%	25%	6%
O=C(Nc1ccccc1)Nc1ccc(Oc2ccc3nccn3n2)cc1	11%	88%	0%	0%	0%	0%	0%	50%	0%	0%	19%	5%	0%	0%	0%	6%	0%	0%	0%	0%
O=C(Nc1ccccc1F)NC1CCN(c2ccnc(Nc3ccc(F)cc3)n2)C1 (stereo not drawn) [GSK1379722]	0%	0%	98.7%	0%	11%	16%	22%	6%	0%	20%	19%	8%	0%	14%	28%	13%	0%	0%	0%	11%
COc1ccc(Nc2nccc(N3CCC(NC(=O)Nc4ccc5c(c4)OCO5)C3)n2)cc1 (stereo not drawn) [GSK1379745]	0%	0%	0%	0%	12%	9%	34%	13%	0%	0%	0%	0%	8%	10%	0%	17%	19%	0%	41%	0%
CC(C)(C)c1ccc(-n2cnc3c(N)ncnc32)cc1 [SKF-97263]	1%	0%	16%	14%	0%	0%	15%	0%	2%	19%	0%	0%	16%	0%	28%	8%	0%	15%	0%	10%
